KDM4E inh = blocks human JMJD2E demethylase activity | JMJD2E catalytic domain, FDH-coupled NADH fluorescence (FDH is formaldehyde dehydrogenase) | Potency, µM (series often up to 57.1 µM), inactives show top-dose activity change, negative = inhibition, most hits filed as inhibitors | hit rate 1.6% among 230,000; active = well fitted inhibition curve with a large enough effect, not every such curve was filed as active; inconclusive = small, poorly fitted or top-dose-only effect, or another doubt; inactive = no such curve, though single readings can be large or run the other way;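 also: 0% = wells with enzyme and -100% = buffer wells without enzyme; nearly all actives have a fitted effect of over 50% in size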
Target sequence (B2RXH2 1-337 limits assumed): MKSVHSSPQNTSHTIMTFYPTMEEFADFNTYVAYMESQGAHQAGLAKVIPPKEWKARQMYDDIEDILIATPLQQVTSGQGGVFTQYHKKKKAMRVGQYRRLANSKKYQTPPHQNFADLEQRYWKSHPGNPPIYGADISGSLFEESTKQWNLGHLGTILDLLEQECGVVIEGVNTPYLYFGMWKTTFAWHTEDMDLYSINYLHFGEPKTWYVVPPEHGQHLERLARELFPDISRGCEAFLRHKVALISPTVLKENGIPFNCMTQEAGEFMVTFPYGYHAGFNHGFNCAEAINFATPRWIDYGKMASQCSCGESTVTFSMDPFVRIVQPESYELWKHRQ
L3MBTL1 block = blocks human L3MBTL1. Q9Y468. AlphaScreen L3MBTL1–H3K9me1 peptide binding. Potency, µM (doses to about 57.1 µM), for the others: at the top dose activity, negative = inhibition, most hits filed as inhibitors. hit rate 0.66% among 230,000; also: % is scaled to controls: 0 for no effect and ±100 for the full control effect; nearly all actives have a fitted effect of over 60% in size
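AlphaScreen assay: L3MBTL1 (50 nM final) was preincubated 30 min at room temperature with biotinylated H3(1-15)K9me1 peptide (75 nM final), then 30 min with library compounds; streptavidin donor and nickel chelate acceptor beads (10 ug/mL final) added, 30 min dark.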
HTT aggregate = reduces HttQ103-GFP aggregates in PC12 cells. PC12 HttQ103-GFP aggregates, Acumen cytometry, 40 h. hit rate 1.1% among 220,000. Potency, µM (series often up to 46.1 µM), without a hit: at the highest dose activity change, negative = inhibition, most hits filed as inhibitors; also: % is scaled to controls: 0 for no effect and ±100 for the full control effect; nearly all actives have a fitted effect of over 60% in size
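PC12/HTTQ103-GFP, ecdysone-inducible; teb 100 nM; cpd qHTS titration; GFP aggregates read on laser cytometer, Ex 488/Em 500-530 nm.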
HTT cytoprotect = cytoprotection in Huntington HTT-Q103 PC12 cell model; PC12 HTT-Q103 induced, cytoprotection, ATP luminescence, 40 h; Potency, µM (top dose mostly 56.4 µM), inactives show cytoprotection (ATP increase), most hits filed as activators; AID 1471; hit rate 0.14% among 230,000; also: % of control where 0% means no effect; nearly all actives have a fitted effect of over 45% in size
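ATP quantification (ATPlite) reports survival of PC12 cells in which tebufenozide, 100 nM final, switches on Htt exon 1 with 103 glutamines linked to GFP; compounds are titrated.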
* hit, by the source's call; ! = repeats disagree; [ ] = remark or other dose. The list is not random: actives were taken first. Their share in the collection is about 1.8%. Unless noted, calls follow the shape of the dose curve; as a rule, active = well fitted curve in the direction sought with a large enough effect; inconclusive = small, poorly fitted or top-dose-only effect, or another doubt; inactive = no such curve, though single readings can be large; an effect the other way counts as inactive or inconclusive. Potency is read from the fitted curve at half-maximal effect.

What do the screens show for `c1ccc(-n2cnc3ccccc32)cc1`?
KDM4E inh: -5%; HTT aggregate: inconclusive; HTT cytoprotect: -22%

How did O=C(/C=C\c1ccc(O)c(O)c1)O[C@@H]1C[C@](O)(C(=O)O)C[C@@H](O)[C@@H]1O do in these assays?
KDM4E inh: 4.5µM*; HTT cytoprotect: 0%[40.3 µM]

Results for O=C(O)C1Cc2[nH]cnc2C(c2cccc([N+](=O)[O-])c2)N1 (stereo not drawn) ?
KDM4E inh: inconclusive; L3MBTL1 block: -4%; HTT aggregate: 14%; HTT cytoprotect: -10%

Results for COc1cccc(/C=N/NC(=O)c2cnccn2)c1O ?
KDM4E inh: 11µM*; L3MBTL1 block: inconclusive; HTT aggregate: 4%[9.22 µM]; HTT cytoprotect: 23%[10 µM]

Results for COCCn1c(=O)c(-c2cccs2)nc2cnc(Oc3ccccc3)nc21 ?
HTT cytoprotect: -63%

Results for O=C1CCCc2c1sc1nc3n(c(=O)c21)CCCCC3 ?
KDM4E inh: inconclusive; HTT aggregate: 21%; HTT cytoprotect: -2%

What do the screens show for `O=C(Nc1ccccc1)C12CC1/C(=N\O)c1ccccc1O2` (stereo not drawn)?
HTT cytoprotect: -46%

Results for COc1cc(C(=O)Oc2c(CN3CCOCC3)cc(Cl)c3cccnc23)cc(OC)c1OC ?
KDM4E inh: inconclusive; HTT aggregate: inconclusive; HTT cytoprotect: -67%

Results for O=C(NCc1ccco1)c1nc2c(nnn2Cc2cccc(Cl)c2)c(=O)[nH]1 ?
KDM4E inh: 2%; L3MBTL1 block: -3%; HTT aggregate: -9%; HTT cytoprotect: 4.5µM*

Results for c1csc(CCNc2ncnc3sc4c(c23)CCC4)c1 ?
KDM4E inh: -1%; HTT aggregate: 7.9µM*; HTT cytoprotect: -6%

Results for C[C@@H](C[C@@H](O)[C@H](O)C(C)(C)O)[C@@H]1CC[C@]2(C)C3=CC[C@H]4C(C)(C)C(=O)CC[C@]4(C)[C@H]3CC[C@@]12C ?
KDM4E inh: -4%; L3MBTL1 block: 1%; HTT aggregate: 35µM*

How did CCOC(=O)C1CCN(C2=C(NS(=O)(=O)c3ccc(Cl)cc3)C(=O)c3ccccc3C2=O)CC1 do in these assays?
KDM4E inh: -3%; L3MBTL1 block: inconclusive; HTT aggregate: -21%[9.22 µM]; HTT cytoprotect: 3%[10 µM]

How did CN(C)c1ccc(N=Nc2ccccc2C(=O)OCC(=O)NCC2CCCCC2)cc1 do in these assays?
KDM4E inh: -3%; L3MBTL1 block: 11µM*; HTT aggregate: -1%; HTT cytoprotect: 5%[10 µM]

Results for COc1ccc(C(=O)N/N=C/c2c(CO)cnc(C)c2O)cc1 ?
KDM4E inh: inconclusive; HTT aggregate: 32µM*; HTT cytoprotect: -77%

Results for CCOC(=O)c1c(C)[nH]c(C)c1C(=O)CSc1nc2ccccc2c(=O)n1-c1ccc(C)cc1 ?
KDM4E inh: -2%; L3MBTL1 block: -1%; HTT aggregate: inconclusive; HTT cytoprotect: 14%[1.9 µM]

Results for COC(=O)C1C2CC3c4[nH]c5cc(OC)ccc5c4CCN3CC2CC(OC(=O)c2cc(OC)c(OC)c(OC)c2)C1OC (stereo not drawn) ?
KDM4E inh: 20µM*; HTT cytoprotect: 11%[1.9 µM]

How did CC1=NN(c2ccc(C(=O)O)cc2)C(=O)/C1=C\c1ccc(OC(=O)c2cccs2)cc1 do in these assays?
KDM4E inh: 3.2µM*; L3MBTL1 block: inconclusive; HTT aggregate: 11%; HTT cytoprotect: -27%

How did COC(=O)C1=C(C(=O)OC)[C@@H]2N(C)c3ccc(OC)cc3[C@@]23C[C@@H](C(=O)OC)N(S(=O)(=O)c2ccc(Br)cc2)C3=N1 do in these assays?
KDM4E inh: 8%[11.4 µM]; HTT cytoprotect: 0%[10 µM]

How did COC(=O)NC(/C(C(=O)OC)=C(\C)NCc1ccccc1)c1ccc(F)cc1 (stereo not drawn) do in these assays?
HTT cytoprotect: -13%[10 µM]

Results for COc1cccc(Nc2nc(NCC3CCCO3)c3ccccc3n2)c1 (stereo not drawn) ?
KDM4E inh: inconclusive; HTT aggregate: 10µM*; HTT cytoprotect: -132%

Results for CCOC(=O)c1sc(NC(=O)CSc2n[nH]c(-c3ccccc3)n2)c(C#N)c1C ?
KDM4E inh: inconclusive; L3MBTL1 block: -14%; HTT aggregate: 20µM*; HTT cytoprotect: 1%[10 µM]

What do the screens show for `Cc1cc(-c2ccccc2)nc2cc(C(=O)N(Cc3ccccc3)Cc3ccccc3)nn12`?
KDM4E inh: inconclusive; L3MBTL1 block: 20%; HTT aggregate: 13µM*; HTT cytoprotect: 15%[10 µM]

Results for CNc1ncncc1-c1ccc(C(=O)N(C)C)cc1 ?
KDM4E inh: inconclusive; HTT cytoprotect: -11%

Results for CCN(CC)c1ccc(-c2nn3c(-c4n[nH]c5c4CCC5)nnc3s2)cc1 ?
KDM4E inh: inconclusive; L3MBTL1 block: 3%; HTT aggregate: 13µM*; HTT cytoprotect: -94%

How did c1ccc(-c2csc3ncnc(NCC4COc5ccccc5O4)c23)cc1 (stereo not drawn) do in these assays?
KDM4E inh: 14%; L3MBTL1 block: 9%; HTT aggregate: 8.9µM*; HTT cytoprotect: 17%[10 µM]

How did CC(=O)Nc1nc2ncc(C=O)nc2c(=O)[nH]1 do in these assays?
HTT cytoprotect: -6%[10 µM]

How did Cc1ccc(C)n1-c1cccc(C(=O)O)c1 do in these assays?
KDM4E inh: inconclusive; L3MBTL1 block: 1.8µM*; HTT aggregate: -2%; HTT cytoprotect: 13%[1.9 µM]

How did COc1ccc(C2CC(=O)N3CN(c4ccccc4F)CSC3=C2C#N)cc1OC (stereo not drawn) do in these assays?
KDM4E inh: 28µM*; HTT aggregate: 1%; HTT cytoprotect: -15%

How did FC(F)(F)c1cnc(C(c2ccccn2)c2ncn[nH]2)c(Cl)c1 (stereo not drawn) do in these assays?
KDM4E inh: 25µM*; L3MBTL1 block: 8.9µM*; HTT aggregate: 13µM*; HTT cytoprotect: 13%[10 µM]

What do the screens show for `C[C@@H](CN1CCC(Cc2ccccc2)CC1)[C@H](O)c1ccc(O)cc1`?
HTT cytoprotect: -4%[1.9 µM]

How did Cc1cc(C)cc(N(CC(=O)O)S(=O)(=O)c2cccnc2)c1 do in these assays?
HTT cytoprotect: -8%

Results for Cc1ncc([N+](=O)[O-])n1Cc1ccccc1 ?
KDM4E inh: -7%; L3MBTL1 block: 5%; HTT aggregate: -12%; HTT cytoprotect: 22%[10 µM]

How did O=c1c(CCc2ccccc2)nc2cnc(Oc3ccccc3)nc2n1C[C@H]1CCCO1 do in these assays?
HTT cytoprotect: -108%

What do the screens show for `Cc1c(NS(=O)(=O)c2ccc3c(c2)OCCO3)cccc1-c1nc2cccnc2s1`?
KDM4E inh: inconclusive; L3MBTL1 block: -9%; HTT aggregate: 8.9µM*; HTT cytoprotect: 30%[10 µM]

Results for C=CCOC(=O)C(C(C)=O)C(NC(=O)OC)c1ccco1 (stereo not drawn) ?
HTT cytoprotect: -2%[10 µM]

What do the screens show for `COc1cccc(Nc2nc(NCCO)c3ccccc3n2)c1`?
KDM4E inh: inconclusive; HTT aggregate: 8.9µM*; HTT cytoprotect: -55%

How did O=[N+]([O-])c1ccc(O)c(/C=N/NC(=S)Nc2ccc(Cl)cc2Cl)c1 do in these assays?
KDM4E inh: 8.9µM*; HTT aggregate: -39%[9.22 µM]; HTT cytoprotect: 36%[10 µM]

How did CC1(O)C(=O)C=C2C=C3CCCN3C=C2C1=O (stereo not drawn) do in these assays?
HTT cytoprotect: -15%[10 µM]
